In PubChem BioAssay (NCI):
The panel holds about 83,000 compounds, 20% with a hit somewhere; the sample as a whole holds those more often.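 For each line, cells grew in 96-well plates with the test compound present at a single concentration for 48 hours.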 The source made the active and inactive calls. Rule for the calls: active = growth percent below 10; inactive = the rest.

Key:
Assay in all cases: NCI-60 one-dose screen, 48 h (100 = growth as untreated, 0 = no growth, -100 = all killed)
Conditions in all cases: 10 µM unless noted
[1] = tested on: DU-145 prostate
[2] = tested on: K-562 leukemia
[3] = tested on: MALME-3M melanoma
[4] = tested on: MDA-MB-231 breast
[5] = tested on: RXF 393 renal
[6] = tested on: SF-268 CNS
[7] = tested on: SF-295 CNS
[8] = tested on: SF-539 CNS
[9] = tested on: UACC-257 melanoma
[10] = tested on: M14 melanoma
[11] = tested on: HCT-15 colon
[12] = tested on: HT29 colon
[13] = tested on: SNB-75 CNS
[14] = tested on: SNB-19 CNS
[15] = tested on: U251 CNS
[16] = tested on: PC-3 prostate
[17] = tested on: SK-MEL-5 melanoma
[18] = tested on: UACC-62 melanoma
[19] = tested on: LOX IMVI melanoma
[20] = tested on: SK-MEL-28 melanoma

Measured: growth

Cn1ccnc1C(=O)/C=C/c1ccc(CC(=O)NC2CCCCC2)cc1
inactive: [2] 18% | [3] 92% | [4] 65.1% | [5] 73.2% | [6] 40.9% | [7] 77.8% | [8] 63.7% | [9] 84.8% | [10] 89.8% | [11] 33.1% | [12] 15.3% | [14] 46.2% | [15] 31.4% | [16] 59.7% | [17] 71.3% | [18] 73.4% | [19] 44.5%
active: [1] 6.25% | [13] 3.39%

NC(=NCCCOc1ccc(F)cc1)Nc1ccc(I)cc1
inactive: [1] 63.1% | [2] 27.3% | [3] 74.6% | [4] 51.9% | [5] 94% | [6] 67.7% | [7] 80.8% | [8] 78.8% | [9] 55.8% | [10] 59.6% | [11] 75.3% | [12] 38.2% | [13] 63.6% | [14] 78.1% | [15] 78.6% | [16] 59.1% | [17] 38.2% | [18] 82.8% | [19] 84.4% | [20] 88.3%

COc1ccc(-c2[nH][nH]c(=O)c2-c2nc3ccccc3s2)cc1
inactive: [1] 108% | [2] 98.2% | [3] 110% | [4] 104% | [5] 109% | [6] 101% | [7] 107% | [8] 108% | [9] 106% | [10] 107% | [11] 95.4% | [12] 106% | [13] 88.9% | [14] 102% | [15] 101% | [16] 102% | [17] 102% | [18] 98% | [19] 99.9% | [20] 112%

O=S(=O)(NCCNc1nccc(-c2c(-c3cccc(O)c3)nc3occn23)n1)c1ccc(C(F)(F)F)cc1
inactive: [1] 108% | [2] 97.2% | [4] 90.7% | [5] 101% | [6] 97.3% | [7] 107% | [8] 114% | [9] 61.1% | [10] 38.9% | [11] 108% | [12] 72.9% | [13] 92.5% | [14] 115% | [15] 104% | [16] 99.7% | [17] 55.7% | [18] 26.7% | [19] 75.1%
active: [3] 7.76%

CCN1CCN(CCNc2nccc(-c3c(-c4cccc(OC)c4)nc4occn34)n2)S1(=O)=O
active: [2] 7.02% | [3] 6.12%
inactive: [1] 104% | [4] 87.7% | [5] 94.4% | [6] 102% | [7] 101% | [8] 104% | [9] 52.7% | [10] 40% | [11] 102% | [12] 50.3% | [13] 112% | [14] 113% | [15] 113% | [16] 96.9% | [17] 60.5% | [18] 27.5% | [19] 76.6%

O=C(Nc1cccc(C2=NCCN2)c1)c1ccc(-c2ccc(C(=O)Nc3cccc(C4=NCCN4)c3)cc2)cc1
active: [3] 9.06%
inactive: [1] 39.1% | [2] 35.5% | [4] 79.6% | [5] 122% | [6] 90.2% | [7] 71.1% | [8] 97.5% | [9] 36.7% | [10] 77.7% | [11] 82.6% | [12] 84.5% | [13] 82% | [14] 87% | [15] 86.3% | [16] 97.7% | [17] 36.9% | [18] 68.1% | [19] 97.9% | [20] 46.3%

c1ccc2cc(Cn3c(-c4cccc5ccccc45)[n+](Cc4ccc5ccccc5c4)c4c5ccccc5c5ccccc5c43)ccc2c1
active: [1] -96.5% | [2] -35.2% | [3] -82.6% | [4] -72.9% | [5] -90.6% | [6] -38.2% | [7] -83.9% | [8] -92.5% | [9] -67.2% | [10] -63.5% | [11] -60.4% | [12] -49.5% | [13] -66.3% | [14] -82.7% | [15] -91.1% | [16] -46.7% | [17] -98.1% | [18] -74.5% | [19] -84.3%

Cc1ccc(-n2cc(-c3ccccc3)c3c2N=NN2CCN=C32)cc1
inactive: [1] 113% | [2] 87% | [3] 104% | [4] 85.9% | [5] 109% | [6] 96.8% | [7] 96.5% | [8] 101% | [9] 113% | [10] 104% | [11] 101% | [12] 110% | [13] 72.1% | [14] 92.2% | [15] 99.1% | [16] 86.4% | [17] 99.1% | [18] 82.3% | [19] 97.7% | [20] 109%
